Compound activity (PubChem)
SARS PLP yeast: qHTS of Yeast-based Assay for SARS-CoV PLP | S. cerevisiae expressing SARS-CoV PLpro, growth rescue | Potency, µM (top dose mostly 32.9 µM), hits mostly activators | 330,000 tested, 0.19% active; calls by dose curve; note: nearly all actives have a fitted effect of over 55% in size
AMA1-RON2 inh: qHTS for Inhibitors of AMA1-RON; Towards Development of Antimalarial Drug Lead: Primary Screen; Plasmodium falciparum AMA1 (3D7) - RON2 peptide interaction; 360,000 tested, 0.2% active; AlphaScreen AMA1-biotinylated RON2 peptide binding; AID 720542, 2013; Potency, µM (doses to about 58.2 µM), usual class: inhibitors; note: nearly all actives have a fitted effect of over 45% in size
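AMA1 (3D7) with his tag at 25 nM final met compounds first, then biotinylated RON2 peptide at 25 nM; detection used donor plus acceptor beads, 10 µg/mL apiece, read by AlphaScreen after 30 min at room temperature.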
VACV mCherry inh: qHTS for Stage-Specific Inhibitors of Vaccinia Orthopoxvirus: mCherry Reporter Primary qHTS; Vaccinia virus mCherry reporter infection, fluorescence; Potency, µM (doses to about 36.5 µM), most hits filed as inhibitors; 310,000 tested, 0.63% active; calls by dose curve; tested in A549 cells; note: nearly all actives have a fitted effect of over 35% in size
VACV Venus inh: qHTS for Stage-Specific Inhibitors of Vaccinia Orthopoxvirus: Venus Reporter Primary qHTS. Vaccinia virus Venus reporter expression, fluorescence. Potency, µM (doses to about 36.5 µM), usual class: inhibitors. 330,000 tested, 0.46% active; calls by dose curve; tested in A549 cells; note: nearly all actives have a fitted effect of over 30% in size
AmpC inh no detg: qHTS Inhibitors of AmpC Beta-Lactamase (assay without detergent) | P00811 | AmpC nitrocefin hydrolysis, absorbance 480 nm, 0.0001% Triton | Potency, µM (top dose mostly 57.1 µM), hits mostly inhibitors | 330,000 tested, 0.52% active | AID 485341, 2010; note: nearly all actives have a fitted effect of over 20% in size
Target sequence (P00811 whole entry, looked up): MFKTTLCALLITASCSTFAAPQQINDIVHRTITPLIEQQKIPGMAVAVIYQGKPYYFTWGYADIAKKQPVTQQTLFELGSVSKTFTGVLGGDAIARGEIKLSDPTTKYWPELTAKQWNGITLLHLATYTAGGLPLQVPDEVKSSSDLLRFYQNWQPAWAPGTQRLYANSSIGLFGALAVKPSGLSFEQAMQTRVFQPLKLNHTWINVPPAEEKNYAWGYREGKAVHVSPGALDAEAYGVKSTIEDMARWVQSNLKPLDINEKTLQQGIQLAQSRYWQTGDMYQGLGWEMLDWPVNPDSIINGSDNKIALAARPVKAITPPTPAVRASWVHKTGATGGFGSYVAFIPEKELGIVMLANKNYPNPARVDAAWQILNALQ
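AmpC (5.3 nM in the dispensed reagent) in 20 mM phosphate pH 7.0 with 0.01% (detergent screen) or 0.0001% Triton X-100 was preincubated with compounds for 15 min at room temperature. Nitrocefin was then added from an 800 uM solution, and hydrolysis was followed at 480 nm.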
AmpC detergent: qHTS Inhibitors of AmpC Beta-Lactamase (assay with detergent); P00811; AmpC hydrolysis of nitrocefin, absorbance 480 nm, 0.01% Triton; Potency, µM (highest dose often 114 µM), hits mostly inhibitors; 370,000 tested, 0.041% active; AID 485294, 2010; note: nearly all actives have a fitted effect of over 25% in size
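AmpC (5.3 nM in the dispensed reagent) in 20 mM phosphate pH 7.0 with 0.01% (detergent screen) or 0.0001% Triton X-100 was preincubated with compounds for 15 min at room temperature. Nitrocefin was then added from an 800 uM solution, and hydrolysis was followed at 480 nm.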
Hits are given with their value. Compounds with a hit are over-represented: about 1.3% of the library has one in this group of screens. Unless noted, calls come from the whole dose curve; as a rule, active = well fitted curve in the direction sought with a large enough effect; inconclusive = small, poorly fitted or top-dose-only effect, or another doubt; inactive = no such curve, though single readings can be large; an effect the other way counts as inactive or inconclusive.

What do the screens show for `CC(=O)N(c1ccc(Br)cc1)C1C=CS(=O)(=O)C1` (stereo not given)?
SARS PLP yeast: inactive; AMA1-RON2 inh: inactive; VACV mCherry inh: inactive; VACV Venus inh: inactive; AmpC inh no detg: inconclusive; AmpC detergent: inconclusive

How did CCN(CC)C(=O)C1CCCN(C/C=C/c2ccccc2)C1 (stereo not given) do in these assays?
SARS PLP yeast: inactive; AMA1-RON2 inh: inactive; AmpC inh no detg: 0.28µM; AmpC detergent: inactive

What do the screens show for `Cc1nc(C)n(CC(=O)N2CCOc3ccc(CN4CCN(C)C[C@@H]4c4ccccc4)cc3C2)n1`?
VACV mCherry inh: inactive; VACV Venus inh: inactive

What do the screens show for `CC(=O)Nc1ccc(NC(=O)C/C(C)=N/NC(N)=S)cc1`?
SARS PLP yeast: 11.2µM; AMA1-RON2 inh: inactive; AmpC inh no detg: inactive; AmpC detergent: inactive

What do the screens show for `CCCN1CCN(CCCNC(=O)c2ccc3c(c2)sc2nc(-c4ccc(C)cc4)cn23)CC1`?
VACV mCherry inh: 7.1µM; VACV Venus inh: inconclusive; AmpC detergent: inactive

What do the screens show for `COc1cc(=O)n2c(c1C(=O)N(C)Cc1nccs1)CCN(Cc1ccc(F)c(F)c1)CC2`?
VACV mCherry inh: inactive; VACV Venus inh: inactive

What do the screens show for `CCN1C(=O)CC(CC(=O)N2CCC(c3nc4ccc(F)cc4[nH]3)CC2)(c2ccccc2C)C1=O` (stereo not given)?
VACV mCherry inh: inactive; VACV Venus inh: inactive

How did CC1OC(OC2CC(O)C3(CO)C4C(O)CC5(C)C(C6=CC(=O)OC6)CCC5(O)C4CCC3(O)C2)C(O)C(O)C1O (stereo not given) do in these assays?
AMA1-RON2 inh: inactive; VACV mCherry inh: 0.089µM; VACV Venus inh: inconclusive

Results for CN(Cc1ccco1)C(=O)c1cc(NC(=O)C2CCC2)c2c(c1)nc(-c1ccncc1)n2C ?
VACV mCherry inh: inactive; VACV Venus inh: inactive

What do the screens show for `COc1ccc(CN2CCc3nnc(CCc4ccccc4)n3CC2)c(OC)c1C`?
VACV mCherry inh: inactive; VACV Venus inh: inactive

Results for CCN1CCN(Cc2ccc(NC(=O)c3ccc(C)c(NC(=O)c4nccnc4N)c3)cc2C(F)(F)F)CC1 ?
SARS PLP yeast: inactive; AMA1-RON2 inh: inactive; VACV mCherry inh: inconclusive; VACV Venus inh: inconclusive; AmpC inh no detg: inactive; AmpC detergent: inactive

Results for Clc1cccc(Cl)c1CON/C=N/c1ncnc2sccc12 ?
SARS PLP yeast: inactive; AMA1-RON2 inh: inactive; VACV Venus inh: inconclusive; AmpC inh no detg: 1.12µM; AmpC detergent: inactive

Results for Oc1cccc(/C=N/NC(=S)Nc2cccnc2)c1O ?
SARS PLP yeast: inactive; AMA1-RON2 inh: inactive; VACV mCherry inh: inconclusive; VACV Venus inh: inconclusive; AmpC inh no detg: 32µM; AmpC detergent: inactive

What do the screens show for `COc1ccc(OC)c(C(=O)N(Cc2cc3cccc(C)c3nc2N2CCC(O)CC2)C2CC2)c1`?
VACV mCherry inh: inactive; VACV Venus inh: inactive

How did O=C(NC1CCCC1)c1cn(C2CCCN(Cc3ccc4c(c3)OCCO4)C2)nn1 (stereo not given) do in these assays?
VACV mCherry inh: inactive; VACV Venus inh: inactive

Results for CCC1CN(CC(=O)NCc2ccc3c(c2)OCO3)Cc2ccc(Cl)cc2O1 (stereo not given) ?
VACV mCherry inh: inactive; VACV Venus inh: inactive

Results for CCOc1ccc(-c2cccc(NS(=O)(=O)c3cc([N+](=O)[O-])ccc3Cl)c2)nn1 ?
SARS PLP yeast: inactive; AMA1-RON2 inh: inactive; VACV mCherry inh: 10µM; VACV Venus inh: inconclusive; AmpC inh no detg: inactive; AmpC detergent: inactive

How did Cc1ccc2c(c1)CC1(CN2C)C(=O)OC(C)(C)OC1=O do in these assays?
SARS PLP yeast: inactive; AMA1-RON2 inh: inactive; VACV mCherry inh: 7.1µM; VACV Venus inh: 10µM; AmpC inh no detg: inactive; AmpC detergent: inactive

Results for COc1ccc2[nH]c3c(c2c1)CCN1C(=O)C(CC(=O)NCC24CC5CC(CC(C5)C2)C4)C[C@H](C(=O)N2CCOCC2)[C@@]31C (stereo not given in full) ?
SARS PLP yeast: inactive; AMA1-RON2 inh: inactive; VACV mCherry inh: inconclusive; VACV Venus inh: inconclusive; AmpC inh no detg: inactive

Results for CC1=CC(C)(C)Nc2ccc(Cc3ccc4c(c3)C(C)=CC(C)(C)N4)cc21 ?
SARS PLP yeast: inactive; AMA1-RON2 inh: 16µM; VACV mCherry inh: inactive; VACV Venus inh: inactive; AmpC inh no detg: inactive; AmpC detergent: inactive

Results for N#CC1CC(c2ccccc2)Nc2cc(Cl)ccc2N1 (stereo not given) ?
SARS PLP yeast: inactive; AMA1-RON2 inh: inactive; VACV mCherry inh: inactive; VACV Venus inh: inconclusive; AmpC inh no detg: 11µM; AmpC detergent: inconclusive

Results for CCN1CCN(C(=O)CS(=O)(=O)Cc2nc(-c3ccc(C)cc3)oc2C)CC1 ?
SARS PLP yeast: inactive; AMA1-RON2 inh: inactive; VACV mCherry inh: inactive; VACV Venus inh: inactive; AmpC inh no detg: 10µM; AmpC detergent: inactive

How did C[n+]1ccc(/C=C/c2ccc(C=S)cc2)c2ccccc21 do in these assays?
VACV mCherry inh: inactive; VACV Venus inh: inactive

What do the screens show for `O=C(NCc1ccccc1Cl)c1cccc2c1C(=O)c1ccc(-c3ccc(OC(F)(F)F)cc3)cc1S2(=O)=O`?
SARS PLP yeast: inactive; AMA1-RON2 inh: inactive; VACV mCherry inh: inconclusive; VACV Venus inh: 10µM; AmpC inh no detg: inactive

Results for O=C1c2ccccc2C(=O)c2[nH]c(=O)[nH]c21 ?
SARS PLP yeast: inactive; AMA1-RON2 inh: inactive; VACV mCherry inh: 1.26µM; VACV Venus inh: 2.82µM; AmpC inh no detg: inactive; AmpC detergent: inactive

How did CC(=O)c1ccc(NC(=S)NC(NC(=O)c2ccco2)C(Cl)(Cl)Cl)cc1 (stereo not given) do in these assays?
SARS PLP yeast: inactive; AMA1-RON2 inh: inactive; VACV Venus inh: inactive; AmpC inh no detg: 12.6µM; AmpC detergent: inactive

How did O=C(NCC1Cc2cccc(-c3ncccn3)c2O1)C1CCOC1 (stereo not given) do in these assays?
VACV mCherry inh: inactive; VACV Venus inh: inactive

What do the screens show for `CC1(C)CC2CC(C)(CN2C(=O)COC(=O)CNC(=O)c2ccc(Cl)c(Cl)c2)C1` (stereo not given)?
SARS PLP yeast: inactive; AMA1-RON2 inh: inactive; VACV mCherry inh: inactive; VACV Venus inh: inactive; AmpC inh no detg: inactive; AmpC detergent: inactive
